Molecules are shown by their SMILES. The panel holds about 83,000 compounds, 20% with a hit somewhere; the sample as a whole holds those more often.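 Cell lines were cultured in 96-well plates, exposed to a single compound concentration, and assessed for percent growth 48 hours later.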 A number with no mark means an inactive call. Active and inactive are the calls of the source. The calls were made as follows: active = growth percent below 10; inactive = the rest.

Assay in all cases: NCI-60 one-dose screen, 48 h (100 = growth as untreated, 0 = no growth, -100 = all killed)
Test [1] deals with BT-549 breast. The conditions noted are these: 10 µM.
The test system of test [2] is MDA-MB-435 melanoma. The conditions noted are these: 10 µM.
Test [3] deals with SW-620 colon. The conditions noted are these: 10 µM.
In test [4] the test system is MCF7 breast. The following applies: 10 µM unless noted.
For test [5], the system named is HCT-116 colon. The conditions noted are these: 10 µM.
Test [6] has as its system HCC-2998 colon. The conditions noted are these: 10 µM.
In test [7] the test system is KM12 colon. The following applies: 10 µM.
The test system of test [8] is T-47D breast. The following applies: 10 µM.

For the molecule `O=C(CCNNC(=O)c1ccncc1)NCc1ccccc1`, the growth is 134% in test [1]; 95.7% in test [2]; 96% in test [3]; 89.9% in test [4]; 105% in test [5]; 111% in test [6]. Also, the growth in test [7] was 97.5%.
Take `Cc1cc2ccccc2c(O)c1C#N`: the growth in test [8] was 88.8%; in test [2] it was 108%; in test [3], 104%; in test [4] it was 99.3%; in test [5], 105%; in test [7], 105%.
As to `OCCN1CCOCC1`, the growth in test [8] is 106%; in test [2], 116%; in test [3], 113%; in test [4] it was 94.8%; in test [5] it was 97.2%; in test [7], 111%.
`O=C(O)COCC(=O)O`: the growth in test [8] is 129%; in test [2], 109%; in test [3], 102%; in test [4], 100%; in test [5], 108%; in test [6] it was 114%. The growth in test [7] was 96.4%.
As to `N#CCc1ccc([N+](=O)[O-])cc1`, the growth in test [8] is 98.6%; in test [2], 114%; in test [3], 94.5%; in test [4], 89.8%; in test [5], 109%; in test [6], 101%. In test [7], the growth is 109%.
In the case of `CCOC(=O)c1coc(C(=O)OCC)c1C(=O)OCC`, the growth in test [8] was 117%; in test [2] it was 108%; in test [3], 113%; in test [4] it was 113%; in test [5], 115%; in test [6] it was 108%. Also, in test [7], the growth was 106%.
With `CCC(O)CC(CC)CO` (stereo not drawn), the growth in test [8] is 115%; in test [2], 114%; in test [3] it was 110%; in test [4], 97.8%; in test [5] it was 100%; in test [6], 109%. In addition, in test [7], the growth was 128%.
Take `Brc1cnc2ccccc2c1`: the growth is 108% in test [8]; 105% in test [2]; 95.8% in test [3]; 101% in test [4]; 106% in test [5]; 100% in test [6]. The growth in test [7] is 100%.
Consider `CC1=CC(C)(C)NC(=S)N1c1ccc(S(=O)(=O)O)c2cccc(S(=O)(=O)O)c12`, for which the growth in test [8] was 106%; in test [2], 106%; in test [3], 95.2%; in test [4] it was 108%; in test [5] it was 107%; in test [6] it was 108%. For the same molecule, in test [7], the growth is 94.6%.
Consider `CCOc1ccc(/C=N/N=C(N)N)cc1OCC`, for which the growth in test [8] was 88.4%; in test [2] it was 99%; in test [4], 82.3%; in test [5], 95.8%; in test [6], 101%; in test [7] it was 108%.
Consider `C=CC(O)CCC` (stereo not drawn), for which the growth was 112% in test [1]; 90.4% in test [2]; 101% in test [3]; 95.3% in test [4]; 112% in test [5]; 113% in test [6]. Also, the growth in test [7] is 109%.
Regarding `COc1ccc(C(C)C=O)cc1` (stereo not drawn), the growth is 97.9% in test [8]; 113% in test [2]; 95.9% in test [4]; 101% in test [5]; 109% in test [6]; 107% in test [7].
With `O=[N+]([O-])c1ccc(N=Nc2ccc(O)c3ccccc23)cc1`, the growth was 9.85% (active) in test [8]; 52.7% in test [2]; 34% in test [3]; 19.5% in test [4]; 33.1% in test [7].
For `C=CC(=O)OCCCCCCCC`, the growth was 105% in test [8]; 106% in test [2]; 103% in test [3]; 95.3% in test [4]; 100% in test [5]; 104% in test [6]. In test [7], the growth was 101%.
Consider `c1ccc2c(c1)Sc1ccccc1S2`, for which the growth in test [1] was 97.5%; in test [2] it was 110%; in test [3], 104%; in test [4], 95.7%; in test [5], 106%; in test [6] it was 92.5%. Moreover, in test [7], the growth was 108%.
As to `Cc1ccc(S(=O)(=O)O)c(C)c1`, the growth in test [8] was 92.5%; in test [2] it was 107%; in test [3], 98.8%; in test [4], 95.3%; in test [5] it was 101%; in test [6], 107%. In addition, the growth in test [7] is 109%.
Take `Nc1ccc(C(=O)c2ccc(N)c(Br)c2)cc1Br`: the growth in test [1] is 56.4%; in test [2] it was -3.36% (active); in test [3], 21.2%; in test [4] it was 13.2%; in test [5], 14.8%; in test [6], 14.1%.
Take `O=c1[nH]c(O)c(/C=C2/C=Nc3ccccc32)[nH]1`: the growth in test [8] was 85.5%; in test [2] it was 102%; in test [3], 104%; in test [4], 56.3%; in test [5], 96.4%; in test [7], 88.4%.
As to `Cc1ccc(C)n1-c1ccsc1C(=O)NNC(=O)CCl`, the growth in test [1] is 70.1%; in test [2] it was 92.1%; in test [3], 108%; in test [4] it was 78.4%; in test [5], 78%; in test [6], 116%. Besides, the growth in test [7] is 104%.
For the molecule `CN(C)c1ccc2oc(=O)c3ccccc3c2c1`, the growth is 96.1% in test [8]; 109% in test [2]; 85.2% in test [3]; 72.9% in test [4]; 83.2% in test [5]; 88.5% in test [6]. In addition, the growth in test [7] was 90.9%.
For `N#CSc1cc(S(N)(=O)=O)ccc1N`, the growth in test [8] is 104%; in test [2] it was 120%; in test [3], 107%; in test [4], 94.5%; in test [5], 102%; in test [7], 107%.

Source of the values: PubChem BioAssay (NCI).
